Records with an inconclusive call do not appear. Entries that show only a call come without a potency. Unmarked numbers belong to inactive results. The source made the active and inactive calls. The call rests on the fitted dose curve; in most records, active means well fitted curve in the direction sought with a large enough effect in the repeat runs; inconclusive means weak or mixed curves; inactive means no such curve, though single readings can be large; an effect the other way counts as inactive or inconclusive.
Test: Human pregnane X receptor (PXR) small molecule agonists, qHTS cell viability counter screen (AID 1346977); further: nearly all actives have a fitted effect of over 50% in size
Conditions: PXR-Luc HepG2 viability, CellTiter-Fluor, 24 h; series mostly up to 92.4 µM; activity change, negative = cytotoxicity: at the top concentration
Method in brief: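 In each well, the PXR reporter HepG2 line was checked for viability: CellTiter-Fluor reagent added 23hr post-dosing, fluorescence read after 1hr incubation at 37C.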

SMILES	Potency
C=CCN=C=S	inactive
CCOP(=S)(OCC)Oc1cc(C)nc(C(C)C)n1	inactive
Nc1cc(Cl)cc(Cl)c1	inactive
O=C(O)C1C(C(=O)O)C2(Cl)C(Cl)=C(Cl)C1(Cl)C2(Cl)Cl (stereo not drawn)	inactive
N#Cc1ccccn1	inactive
[N-]=[N+]=CC(=O)OC[C@H](N)C(=O)O	inactive
CN(C)NC(=O)CCC(=O)O	inactive
CC(=O)C1CCOC1=O (stereo not drawn)	inactive
O=C(O)Cc1ccccc1	inactive
COP(=S)(OC)Oc1ccc(SC)c(C)c1	inactive
c1ccc2c(c1)CCCC2	inactive
CC(=O)/C=C/c1ccccc1	inactive
C/C=C/c1ccc2c(c1)OCO2	inactive
Cc1cccc(C)c1N	inactive
COc1nc(NC(C)C)nc(NC(C)C)n1	inactive
N#Cc1cccc(C#N)c1	inactive

SMILES	Potency
Nc1cccc(Cl)c1	inactive
OC[C@@H](O)[C@H]1O[C@@H]2O[C@H](C(Cl)(Cl)Cl)O[C@@H]2[C@H]1O	inactive
COP(=S)(OC)SCN1C(=O)c2ccccc2C1=O	inactive
Nc1nc(N)nc(NC2CC2)n1	inactive
Cc1ccc(N=C=O)cc1N=C=O	inactive
CC(C)CCCCCCOC(=O)c1ccccc1C(=O)OCCCCCCC(C)C	inactive
CN(C)C(=O)Cl	inactive
Cc1ccc(O)c(C)c1	inactive
NNc1ccccc1	inactive
C=CC#N	inactive
CCCCCCCCCCCCCCCCCC(=O)O	inactive
CC12CC1(C)C(=O)N(c1cc(Cl)cc(Cl)c1)C2=O (stereo not drawn)	inactive
C=C(C)C(=O)OCC(CC)CCCC (stereo not drawn)	inactive
CC[N+](=O)[O-]	inactive
O=C(O)C(Br)Br	inactive

Test: Caspase-3/7 induction in HepG2 cells by small molecules, qHTS assay (AID 1346978); further: nearly all actives have a fitted effect of over 15% in size
Conditions: HepG2 caspase-3/7 activation, Caspase-Glo luminescence, 17 h; series mostly up to 92.4 µM; caspase activation: at the top concentration
Method in brief: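 Wild-type HepG2 cells, 2,000/well, settled 5 hr at 37 C and 5% CO2, then compound-treated for 17 hr; caspase-3/7 activity read by luminescent Caspase-Glo 3/7 after 30 min at room temperature.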

SMILES	outcome
C=CCN=C=S	inactive
CCOP(=S)(OCC)Oc1cc(C)nc(C(C)C)n1	inactive
Nc1cc(Cl)cc(Cl)c1	inactive
O=C(O)C1C(C(=O)O)C2(Cl)C(Cl)=C(Cl)C1(Cl)C2(Cl)Cl (stereo not drawn)	inactive
N#Cc1ccccn1	inactive
[N-]=[N+]=CC(=O)OC[C@H](N)C(=O)O	inactive
CN(C)NC(=O)CCC(=O)O	inactive
CC(=O)C1CCOC1=O (stereo not drawn)	inactive
O=C(O)Cc1ccccc1	inactive
COP(=S)(OC)Oc1ccc(SC)c(C)c1	inactive
c1ccc2c(c1)CCCC2	inactive
CC(=O)/C=C/c1ccccc1	inactive
C/C=C/c1ccc2c(c1)OCO2	inactive
Cc1cccc(C)c1N	inactive
COc1nc(NC(C)C)nc(NC(C)C)n1	inactive
N#Cc1cccc(C#N)c1	inactive

SMILES	outcome
Nc1cccc(Cl)c1	inactive
OC[C@@H](O)[C@H]1O[C@@H]2O[C@H](C(Cl)(Cl)Cl)O[C@@H]2[C@H]1O	inactive
COP(=S)(OC)SCN1C(=O)c2ccccc2C1=O	inactive
Nc1nc(N)nc(NC2CC2)n1	inactive
Cc1ccc(N=C=O)cc1N=C=O	inactive
CC(C)CCCCCCOC(=O)c1ccccc1C(=O)OCCCCCCC(C)C	inactive
CN(C)C(=O)Cl	inactive
Cc1ccc(O)c(C)c1	inactive
NNc1ccccc1	inactive
C=CC#N	inactive
CCCCCCCCCCCCCCCCCC(=O)O	inactive
CC12CC1(C)C(=O)N(c1cc(Cl)cc(Cl)c1)C2=O (stereo not drawn)	inactive
C=C(C)C(=O)OCC(CC)CCCC (stereo not drawn)	inactive
CC[N+](=O)[O-]	inactive
O=C(O)C(Br)Br	inactive

Test: Caspase-3/7 induction in CHO-K1 cells by small molecules, qHTS cell viability counter screen (AID 1346979); further: nearly all actives have a fitted effect of over 35% in size
Conditions: CellTiter-Fluor fluorescence, 17 h; series mostly up to 92.4 µM; activity change, negative = cytotoxicity: at the top concentration
Method in brief: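 Following a 5hr settling period, CHO-K1 cells at 1,500 per well received DMSO-dissolved compounds. Cell viability was quantified 16hr later by CellTiter-Fluor fluorescence, measured after 1hr with reagent at 37C.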

SMILES	Potency	activity change, negative = cytotoxicity
C=CCN=C=S	inactive	–
CCOP(=S)(OCC)Oc1cc(C)nc(C(C)C)n1	inactive	–
Nc1cc(Cl)cc(Cl)c1	inactive	–
O=C(O)C1C(C(=O)O)C2(Cl)C(Cl)=C(Cl)C1(Cl)C2(Cl)Cl (stereo not drawn)	inactive	–
N#Cc1ccccn1	inactive	–
[N-]=[N+]=CC(=O)OC[C@H](N)C(=O)O	inactive	–
CN(C)NC(=O)CCC(=O)O	inactive	–
CC(=O)C1CCOC1=O (stereo not drawn)	inactive	–
O=C(O)Cc1ccccc1	inactive	–
COP(=S)(OC)Oc1ccc(SC)c(C)c1	inactive	–
c1ccc2c(c1)CCCC2	inactive	–
CC(=O)/C=C/c1ccccc1	inactive	–
C/C=C/c1ccc2c(c1)OCO2	–	6.52%
Cc1cccc(C)c1N	inactive	–
COc1nc(NC(C)C)nc(NC(C)C)n1	inactive	–
N#Cc1cccc(C#N)c1	inactive	–

SMILES	Potency	activity change, negative = cytotoxicity
Nc1cccc(Cl)c1	inactive	–
OC[C@@H](O)[C@H]1O[C@@H]2O[C@H](C(Cl)(Cl)Cl)O[C@@H]2[C@H]1O	inactive	–
COP(=S)(OC)SCN1C(=O)c2ccccc2C1=O	inactive	–
Nc1nc(N)nc(NC2CC2)n1	inactive	–
Cc1ccc(N=C=O)cc1N=C=O	inactive	–
CC(C)CCCCCCOC(=O)c1ccccc1C(=O)OCCCCCCC(C)C	inactive	–
CN(C)C(=O)Cl	inactive	–
Cc1ccc(O)c(C)c1	inactive	–
NNc1ccccc1	inactive	–
C=CC#N	inactive	–
CCCCCCCCCCCCCCCCCC(=O)O	inactive	–
CC12CC1(C)C(=O)N(c1cc(Cl)cc(Cl)c1)C2=O (stereo not drawn)	inactive	–
C=C(C)C(=O)OCC(CC)CCCC (stereo not drawn)	inactive	–
CC[N+](=O)[O-]	inactive	–
O=C(O)C(Br)Br	inactive	–

— PubChem BioAssay (Tox21)
